Experimental data taken from the supplement of paper PMC11732987, “Enantioselective OTUD7B fragment discovery through chemoproteomics screening and high-throughput optimisation” (Communications Chemistry, 2025).

Legend:
Experiment in all cases: log2 ratio of Biotin-Ahx-Ub-VS probe labelling (fragment/DMSO); higher = less target engagement (more negative = stronger competition), active = hit call of the paper (q ≤ 0.05, log2 ratio ≤ -1)
Conditions in all cases: compound concentration: 200 uM; treatment time: 3 h
[1] = target: T1, USP42 (UniProt Q9H9J4)
T1 sequence (whole entry): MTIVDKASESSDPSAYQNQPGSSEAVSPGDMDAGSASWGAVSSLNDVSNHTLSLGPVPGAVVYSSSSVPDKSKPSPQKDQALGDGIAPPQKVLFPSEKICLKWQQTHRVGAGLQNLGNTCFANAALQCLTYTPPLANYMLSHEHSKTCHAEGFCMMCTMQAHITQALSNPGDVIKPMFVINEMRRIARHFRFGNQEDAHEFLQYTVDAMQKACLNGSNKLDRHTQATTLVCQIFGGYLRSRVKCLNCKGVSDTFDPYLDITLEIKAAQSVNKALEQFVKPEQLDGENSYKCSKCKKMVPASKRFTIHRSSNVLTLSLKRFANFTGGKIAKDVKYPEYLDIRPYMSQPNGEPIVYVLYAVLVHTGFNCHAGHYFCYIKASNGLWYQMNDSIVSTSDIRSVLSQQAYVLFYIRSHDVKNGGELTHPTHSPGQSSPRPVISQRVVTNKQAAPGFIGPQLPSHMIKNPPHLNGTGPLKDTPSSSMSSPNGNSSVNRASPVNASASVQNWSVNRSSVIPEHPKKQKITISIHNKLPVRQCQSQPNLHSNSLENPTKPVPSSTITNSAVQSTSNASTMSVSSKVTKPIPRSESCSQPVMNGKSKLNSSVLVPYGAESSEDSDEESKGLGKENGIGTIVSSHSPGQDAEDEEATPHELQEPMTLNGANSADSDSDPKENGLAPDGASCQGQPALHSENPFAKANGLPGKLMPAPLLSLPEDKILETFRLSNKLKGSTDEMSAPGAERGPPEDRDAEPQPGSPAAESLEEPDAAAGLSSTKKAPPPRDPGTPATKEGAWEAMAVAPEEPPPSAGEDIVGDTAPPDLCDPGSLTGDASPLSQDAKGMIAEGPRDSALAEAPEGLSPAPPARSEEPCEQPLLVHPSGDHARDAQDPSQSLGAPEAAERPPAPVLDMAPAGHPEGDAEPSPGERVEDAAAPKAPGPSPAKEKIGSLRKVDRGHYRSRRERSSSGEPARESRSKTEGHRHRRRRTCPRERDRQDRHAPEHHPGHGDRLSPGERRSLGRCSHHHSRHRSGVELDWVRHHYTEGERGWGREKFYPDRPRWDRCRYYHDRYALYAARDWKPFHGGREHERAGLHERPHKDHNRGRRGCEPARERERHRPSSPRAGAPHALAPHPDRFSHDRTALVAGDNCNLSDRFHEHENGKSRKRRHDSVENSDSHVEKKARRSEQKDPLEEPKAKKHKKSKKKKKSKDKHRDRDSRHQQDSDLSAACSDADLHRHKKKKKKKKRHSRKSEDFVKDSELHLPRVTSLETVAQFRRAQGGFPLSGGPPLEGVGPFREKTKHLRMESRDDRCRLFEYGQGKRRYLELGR
In short: (§1)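 Labelled DUBs were enriched with NeutrAvidin, digested with LysC and trypsin, and run by diaPASEF LC-MS/MS. The labelling used Biotin-Ahx-Ub-VS at 0.5 µM final for 1 h on HEK293T lysate (495 µg per sample) previously treated in triplicate with fragment at 200 µM or vehicle for 3 h. Values are average log2 fragment/vehicle ratios by unpaired t-test on global-median-normalised Spectronaut quantities of proteins with ≥2 unique peptides.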

[2] = target: USP46 (UniProt P62068)
In short: as §1

[3] = target: T2, USP47 (UniProt Q96K76)
T2 sequence (whole entry): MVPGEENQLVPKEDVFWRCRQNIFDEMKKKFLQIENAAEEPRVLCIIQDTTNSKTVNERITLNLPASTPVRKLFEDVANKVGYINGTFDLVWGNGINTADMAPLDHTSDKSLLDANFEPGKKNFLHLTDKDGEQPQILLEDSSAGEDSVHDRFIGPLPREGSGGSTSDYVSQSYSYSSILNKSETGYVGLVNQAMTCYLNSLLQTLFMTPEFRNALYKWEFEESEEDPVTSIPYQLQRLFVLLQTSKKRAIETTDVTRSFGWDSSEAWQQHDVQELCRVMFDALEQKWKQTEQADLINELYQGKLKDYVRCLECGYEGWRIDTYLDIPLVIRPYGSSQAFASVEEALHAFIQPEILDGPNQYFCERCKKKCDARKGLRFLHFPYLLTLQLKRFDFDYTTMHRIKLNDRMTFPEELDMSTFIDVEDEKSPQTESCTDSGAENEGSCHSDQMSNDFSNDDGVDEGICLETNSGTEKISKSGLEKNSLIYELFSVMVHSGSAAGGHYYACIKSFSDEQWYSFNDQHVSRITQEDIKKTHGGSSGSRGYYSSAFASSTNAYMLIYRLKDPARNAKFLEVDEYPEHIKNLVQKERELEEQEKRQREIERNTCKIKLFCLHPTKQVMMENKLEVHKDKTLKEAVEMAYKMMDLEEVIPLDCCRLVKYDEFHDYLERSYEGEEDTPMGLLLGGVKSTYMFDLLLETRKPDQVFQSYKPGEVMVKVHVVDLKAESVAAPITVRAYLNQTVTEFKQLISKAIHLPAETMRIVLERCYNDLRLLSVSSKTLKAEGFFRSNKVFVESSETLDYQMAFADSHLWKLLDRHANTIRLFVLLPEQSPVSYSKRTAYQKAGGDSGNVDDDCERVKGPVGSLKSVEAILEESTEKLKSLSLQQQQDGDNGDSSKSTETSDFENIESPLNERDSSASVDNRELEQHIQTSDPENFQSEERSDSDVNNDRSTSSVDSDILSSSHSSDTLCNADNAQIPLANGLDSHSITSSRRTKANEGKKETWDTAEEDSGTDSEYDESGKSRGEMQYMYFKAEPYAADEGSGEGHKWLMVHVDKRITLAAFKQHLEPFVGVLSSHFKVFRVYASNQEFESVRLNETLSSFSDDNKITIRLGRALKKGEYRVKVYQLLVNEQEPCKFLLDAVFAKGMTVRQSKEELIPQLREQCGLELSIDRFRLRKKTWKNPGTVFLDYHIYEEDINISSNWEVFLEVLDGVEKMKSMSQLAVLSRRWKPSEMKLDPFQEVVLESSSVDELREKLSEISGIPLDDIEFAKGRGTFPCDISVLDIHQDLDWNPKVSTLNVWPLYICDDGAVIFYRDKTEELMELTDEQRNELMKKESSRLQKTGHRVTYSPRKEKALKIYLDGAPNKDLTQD
In short: as §1

[4] = target: T3, USP48 (UniProt Q86UV5)
T3 sequence (whole entry): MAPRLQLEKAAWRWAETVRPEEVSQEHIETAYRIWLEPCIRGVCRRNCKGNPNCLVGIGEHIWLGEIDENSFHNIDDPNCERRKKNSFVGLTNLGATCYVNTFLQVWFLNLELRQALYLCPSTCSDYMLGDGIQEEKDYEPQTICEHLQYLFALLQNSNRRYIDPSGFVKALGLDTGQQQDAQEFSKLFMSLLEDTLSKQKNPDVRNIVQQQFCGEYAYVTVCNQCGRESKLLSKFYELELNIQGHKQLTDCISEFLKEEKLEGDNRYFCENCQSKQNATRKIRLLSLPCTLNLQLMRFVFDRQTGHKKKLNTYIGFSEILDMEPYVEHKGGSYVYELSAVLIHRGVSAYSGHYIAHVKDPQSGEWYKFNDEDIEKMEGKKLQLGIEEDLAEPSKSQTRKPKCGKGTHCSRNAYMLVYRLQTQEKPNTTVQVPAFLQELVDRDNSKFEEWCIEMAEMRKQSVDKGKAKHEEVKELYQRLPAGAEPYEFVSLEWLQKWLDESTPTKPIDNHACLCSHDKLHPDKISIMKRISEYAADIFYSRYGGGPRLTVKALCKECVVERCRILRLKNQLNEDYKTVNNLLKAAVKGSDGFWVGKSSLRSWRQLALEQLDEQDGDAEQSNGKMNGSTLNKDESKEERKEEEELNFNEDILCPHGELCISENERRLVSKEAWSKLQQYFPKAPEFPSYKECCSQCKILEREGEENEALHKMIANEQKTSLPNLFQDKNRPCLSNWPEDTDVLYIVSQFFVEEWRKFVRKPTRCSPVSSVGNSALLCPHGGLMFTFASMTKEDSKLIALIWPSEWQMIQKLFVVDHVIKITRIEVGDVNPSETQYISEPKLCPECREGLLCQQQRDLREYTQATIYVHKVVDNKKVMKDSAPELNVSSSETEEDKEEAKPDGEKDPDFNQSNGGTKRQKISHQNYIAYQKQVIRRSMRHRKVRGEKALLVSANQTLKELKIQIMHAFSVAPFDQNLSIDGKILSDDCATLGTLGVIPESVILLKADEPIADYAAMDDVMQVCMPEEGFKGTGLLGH
In short: as §1

[5] = target: T4, USP5 (UniProt P45974)
T4 sequence (whole entry): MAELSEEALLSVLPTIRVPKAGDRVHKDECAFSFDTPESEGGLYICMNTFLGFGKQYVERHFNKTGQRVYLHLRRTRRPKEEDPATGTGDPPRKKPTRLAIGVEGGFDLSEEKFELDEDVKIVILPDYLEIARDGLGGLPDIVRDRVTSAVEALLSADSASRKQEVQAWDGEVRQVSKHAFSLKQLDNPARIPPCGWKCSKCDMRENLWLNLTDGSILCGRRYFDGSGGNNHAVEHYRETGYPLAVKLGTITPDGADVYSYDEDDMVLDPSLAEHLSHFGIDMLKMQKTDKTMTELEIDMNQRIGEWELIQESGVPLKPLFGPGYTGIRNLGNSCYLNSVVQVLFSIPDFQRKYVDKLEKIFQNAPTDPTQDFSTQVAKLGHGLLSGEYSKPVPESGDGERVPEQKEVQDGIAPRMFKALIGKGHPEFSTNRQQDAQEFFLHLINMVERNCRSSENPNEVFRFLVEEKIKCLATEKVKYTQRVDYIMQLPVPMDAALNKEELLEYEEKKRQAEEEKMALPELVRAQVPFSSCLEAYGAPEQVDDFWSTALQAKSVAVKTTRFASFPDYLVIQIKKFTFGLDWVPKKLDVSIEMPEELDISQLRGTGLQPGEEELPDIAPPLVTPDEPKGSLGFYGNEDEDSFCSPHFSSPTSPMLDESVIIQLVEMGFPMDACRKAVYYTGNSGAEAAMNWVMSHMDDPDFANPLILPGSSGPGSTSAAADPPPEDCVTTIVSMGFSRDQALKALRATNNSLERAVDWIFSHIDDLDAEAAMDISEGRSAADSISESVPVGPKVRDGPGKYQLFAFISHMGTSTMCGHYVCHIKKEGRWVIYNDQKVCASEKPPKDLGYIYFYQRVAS
In short: as §1

[6] = target: USP54 (UniProt Q70EL1)
In short: as §1

[7] = target: USP7 (UniProt Q93009)
In short: as §1

[8] = target: T5, USP8 (UniProt P40818)
T5 sequence (whole entry): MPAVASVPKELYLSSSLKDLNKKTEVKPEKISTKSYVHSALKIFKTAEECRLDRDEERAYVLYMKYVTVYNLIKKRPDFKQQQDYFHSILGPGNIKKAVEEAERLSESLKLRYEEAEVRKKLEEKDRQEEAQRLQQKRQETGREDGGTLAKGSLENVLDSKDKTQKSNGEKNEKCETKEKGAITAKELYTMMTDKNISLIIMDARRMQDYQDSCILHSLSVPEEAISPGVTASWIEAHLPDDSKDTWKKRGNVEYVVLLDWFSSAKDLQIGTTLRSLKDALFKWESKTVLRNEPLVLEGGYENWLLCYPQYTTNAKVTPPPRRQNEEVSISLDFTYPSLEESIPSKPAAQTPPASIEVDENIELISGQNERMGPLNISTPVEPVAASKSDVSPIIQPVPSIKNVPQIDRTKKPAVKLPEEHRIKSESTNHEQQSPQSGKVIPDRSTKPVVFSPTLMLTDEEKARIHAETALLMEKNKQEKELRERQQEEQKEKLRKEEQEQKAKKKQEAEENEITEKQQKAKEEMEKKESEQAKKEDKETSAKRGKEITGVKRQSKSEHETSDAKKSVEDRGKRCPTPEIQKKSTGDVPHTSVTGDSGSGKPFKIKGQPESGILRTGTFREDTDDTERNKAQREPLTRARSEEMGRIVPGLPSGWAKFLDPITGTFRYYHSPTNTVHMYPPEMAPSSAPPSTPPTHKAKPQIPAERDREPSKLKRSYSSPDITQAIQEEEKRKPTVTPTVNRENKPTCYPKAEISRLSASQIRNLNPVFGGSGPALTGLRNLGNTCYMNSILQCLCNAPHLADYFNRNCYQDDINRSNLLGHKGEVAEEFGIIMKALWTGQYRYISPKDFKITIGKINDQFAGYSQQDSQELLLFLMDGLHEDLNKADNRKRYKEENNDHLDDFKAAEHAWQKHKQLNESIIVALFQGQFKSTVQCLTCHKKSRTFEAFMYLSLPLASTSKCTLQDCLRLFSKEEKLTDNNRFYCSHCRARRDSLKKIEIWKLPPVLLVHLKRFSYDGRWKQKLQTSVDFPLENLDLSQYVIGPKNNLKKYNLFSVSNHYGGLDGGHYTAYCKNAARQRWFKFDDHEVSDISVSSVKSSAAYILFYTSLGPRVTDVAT
In short: as §1

[9] = target: USP9X (UniProt Q93008)
In short: as §1

[10] = target: UniProt O00487
In short: as §1

Measured: log2 ratio of Biotin-Ahx-Ub-VS probe labelling

Chain of USP46 (P62068 whole entry): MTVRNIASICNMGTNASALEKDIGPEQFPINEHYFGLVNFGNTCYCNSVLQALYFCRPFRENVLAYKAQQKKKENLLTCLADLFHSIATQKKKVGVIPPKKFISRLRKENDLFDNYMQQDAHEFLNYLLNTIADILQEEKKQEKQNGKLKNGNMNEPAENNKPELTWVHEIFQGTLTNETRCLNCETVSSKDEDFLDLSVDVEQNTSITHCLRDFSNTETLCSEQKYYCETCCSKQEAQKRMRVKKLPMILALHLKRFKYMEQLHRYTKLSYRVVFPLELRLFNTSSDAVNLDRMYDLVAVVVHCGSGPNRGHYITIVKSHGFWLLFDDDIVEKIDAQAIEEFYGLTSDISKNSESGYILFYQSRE
Chain of USP7 (Q93009 whole entry, looked up): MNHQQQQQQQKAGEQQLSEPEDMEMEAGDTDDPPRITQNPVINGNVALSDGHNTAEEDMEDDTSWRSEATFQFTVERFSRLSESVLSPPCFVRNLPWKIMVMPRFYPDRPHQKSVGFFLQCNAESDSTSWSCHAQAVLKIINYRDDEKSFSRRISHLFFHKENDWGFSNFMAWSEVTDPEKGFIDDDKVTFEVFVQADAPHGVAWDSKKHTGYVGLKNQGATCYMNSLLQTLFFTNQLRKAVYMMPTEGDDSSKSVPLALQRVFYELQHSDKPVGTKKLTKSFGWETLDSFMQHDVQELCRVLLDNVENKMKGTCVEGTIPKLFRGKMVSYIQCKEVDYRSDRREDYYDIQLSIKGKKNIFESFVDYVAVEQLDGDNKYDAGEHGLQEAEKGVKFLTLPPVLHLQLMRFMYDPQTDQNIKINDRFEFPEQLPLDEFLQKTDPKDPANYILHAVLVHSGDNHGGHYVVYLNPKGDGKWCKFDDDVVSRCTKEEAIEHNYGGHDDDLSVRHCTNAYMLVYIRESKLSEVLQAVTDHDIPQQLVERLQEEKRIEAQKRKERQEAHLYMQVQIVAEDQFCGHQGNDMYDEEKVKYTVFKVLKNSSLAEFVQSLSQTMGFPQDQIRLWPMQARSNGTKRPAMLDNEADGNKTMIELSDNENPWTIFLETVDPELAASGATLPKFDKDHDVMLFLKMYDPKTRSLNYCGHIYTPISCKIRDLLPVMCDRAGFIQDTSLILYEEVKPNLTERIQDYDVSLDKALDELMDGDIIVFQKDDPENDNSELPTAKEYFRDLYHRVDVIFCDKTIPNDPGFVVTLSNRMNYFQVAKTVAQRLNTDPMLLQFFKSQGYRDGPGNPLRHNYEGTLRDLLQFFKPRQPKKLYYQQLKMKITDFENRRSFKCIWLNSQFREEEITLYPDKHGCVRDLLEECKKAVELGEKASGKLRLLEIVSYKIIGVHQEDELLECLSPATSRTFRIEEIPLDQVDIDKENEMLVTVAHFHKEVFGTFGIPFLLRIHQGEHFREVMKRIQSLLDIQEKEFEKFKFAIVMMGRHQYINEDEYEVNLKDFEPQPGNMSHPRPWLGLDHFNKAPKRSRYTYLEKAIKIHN
Chain of UniProt O00487 (O00487 whole entry): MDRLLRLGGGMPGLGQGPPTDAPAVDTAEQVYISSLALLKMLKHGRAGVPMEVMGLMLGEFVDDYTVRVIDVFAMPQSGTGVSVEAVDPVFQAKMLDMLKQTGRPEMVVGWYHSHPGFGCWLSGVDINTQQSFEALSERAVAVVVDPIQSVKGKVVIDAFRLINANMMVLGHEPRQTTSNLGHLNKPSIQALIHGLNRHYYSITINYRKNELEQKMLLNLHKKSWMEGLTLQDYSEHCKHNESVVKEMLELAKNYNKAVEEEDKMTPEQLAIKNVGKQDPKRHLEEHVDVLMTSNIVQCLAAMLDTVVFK
Chain of USP9X (Q93008 whole entry): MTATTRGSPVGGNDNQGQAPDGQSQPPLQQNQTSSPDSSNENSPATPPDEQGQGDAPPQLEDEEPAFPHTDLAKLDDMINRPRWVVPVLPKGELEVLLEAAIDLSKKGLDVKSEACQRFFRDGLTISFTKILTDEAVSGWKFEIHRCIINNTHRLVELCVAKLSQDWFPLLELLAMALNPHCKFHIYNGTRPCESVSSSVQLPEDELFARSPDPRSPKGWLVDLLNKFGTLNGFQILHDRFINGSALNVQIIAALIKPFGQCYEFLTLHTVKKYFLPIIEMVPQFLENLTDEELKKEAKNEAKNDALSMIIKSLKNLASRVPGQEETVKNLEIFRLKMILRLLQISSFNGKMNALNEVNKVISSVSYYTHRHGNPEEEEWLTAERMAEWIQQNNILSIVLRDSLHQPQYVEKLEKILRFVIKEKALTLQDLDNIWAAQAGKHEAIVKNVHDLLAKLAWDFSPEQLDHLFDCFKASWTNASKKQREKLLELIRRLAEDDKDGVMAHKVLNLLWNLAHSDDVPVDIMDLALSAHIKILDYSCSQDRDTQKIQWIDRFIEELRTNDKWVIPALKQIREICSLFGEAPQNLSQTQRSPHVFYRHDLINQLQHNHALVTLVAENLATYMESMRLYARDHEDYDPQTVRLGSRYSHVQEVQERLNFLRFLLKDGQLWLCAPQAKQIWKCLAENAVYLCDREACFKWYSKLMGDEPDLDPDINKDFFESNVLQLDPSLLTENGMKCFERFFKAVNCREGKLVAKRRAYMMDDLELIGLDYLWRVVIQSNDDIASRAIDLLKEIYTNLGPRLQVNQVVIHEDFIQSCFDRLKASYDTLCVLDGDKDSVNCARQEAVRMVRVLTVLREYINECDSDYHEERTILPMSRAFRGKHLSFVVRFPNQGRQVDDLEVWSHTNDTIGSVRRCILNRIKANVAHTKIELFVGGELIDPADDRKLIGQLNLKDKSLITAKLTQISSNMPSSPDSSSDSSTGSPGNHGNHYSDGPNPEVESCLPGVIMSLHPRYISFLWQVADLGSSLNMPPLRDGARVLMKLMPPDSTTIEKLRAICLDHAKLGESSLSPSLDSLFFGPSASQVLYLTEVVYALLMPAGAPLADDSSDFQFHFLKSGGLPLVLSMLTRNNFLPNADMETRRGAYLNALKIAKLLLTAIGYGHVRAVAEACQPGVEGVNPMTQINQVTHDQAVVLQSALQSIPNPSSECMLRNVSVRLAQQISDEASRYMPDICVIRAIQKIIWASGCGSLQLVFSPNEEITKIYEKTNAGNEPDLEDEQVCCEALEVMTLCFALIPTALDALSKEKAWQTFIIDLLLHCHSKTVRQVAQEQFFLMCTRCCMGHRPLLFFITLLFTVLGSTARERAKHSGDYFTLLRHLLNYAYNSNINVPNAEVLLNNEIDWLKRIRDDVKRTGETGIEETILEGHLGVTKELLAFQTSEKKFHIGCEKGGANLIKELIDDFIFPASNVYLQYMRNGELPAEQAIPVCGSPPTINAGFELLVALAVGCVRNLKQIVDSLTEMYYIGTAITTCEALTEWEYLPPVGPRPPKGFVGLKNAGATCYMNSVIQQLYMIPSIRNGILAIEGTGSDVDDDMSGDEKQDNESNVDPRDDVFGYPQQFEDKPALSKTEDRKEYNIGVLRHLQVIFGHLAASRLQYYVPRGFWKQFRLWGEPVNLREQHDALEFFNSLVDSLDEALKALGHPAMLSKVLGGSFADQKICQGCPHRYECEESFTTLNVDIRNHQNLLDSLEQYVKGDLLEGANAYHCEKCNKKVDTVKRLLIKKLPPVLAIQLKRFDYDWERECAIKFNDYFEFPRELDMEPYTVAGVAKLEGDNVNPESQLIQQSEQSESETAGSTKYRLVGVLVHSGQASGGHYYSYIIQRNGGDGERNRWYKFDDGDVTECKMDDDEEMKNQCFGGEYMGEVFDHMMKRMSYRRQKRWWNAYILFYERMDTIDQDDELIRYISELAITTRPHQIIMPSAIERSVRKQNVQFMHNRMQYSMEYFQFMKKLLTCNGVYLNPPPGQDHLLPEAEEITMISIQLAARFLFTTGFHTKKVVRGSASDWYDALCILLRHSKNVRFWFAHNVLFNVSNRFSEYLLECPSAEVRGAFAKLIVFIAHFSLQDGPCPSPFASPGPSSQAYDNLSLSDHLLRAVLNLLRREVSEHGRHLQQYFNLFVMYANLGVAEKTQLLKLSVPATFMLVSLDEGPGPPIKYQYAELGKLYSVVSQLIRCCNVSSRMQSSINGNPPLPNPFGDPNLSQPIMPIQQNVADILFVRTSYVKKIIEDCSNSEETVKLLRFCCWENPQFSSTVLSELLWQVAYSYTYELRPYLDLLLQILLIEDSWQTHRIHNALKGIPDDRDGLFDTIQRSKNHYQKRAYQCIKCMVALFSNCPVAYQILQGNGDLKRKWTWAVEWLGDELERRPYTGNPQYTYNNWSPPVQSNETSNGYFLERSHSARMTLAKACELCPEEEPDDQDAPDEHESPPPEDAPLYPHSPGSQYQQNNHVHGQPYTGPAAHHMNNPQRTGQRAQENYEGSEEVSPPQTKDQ

Cl.O=C(CCl)NCCN1CCc2ccccc21
inactive: [1] -0.219 | [2] -0.521 | [3] 0.103 | [4] -0.343 | [5] -0.362 | [6] 0.277 | [7] -0.711 | [8] -0.959 | [9] -0.798 | [10] -0.255

CC(NC(=O)CCl)c1cccc2ccccc12 (stereo not given)
inactive: [1] -0.241 | [2] 0.159 | [3] -0.308 | [4] -0.368 | [5] 0.225 | [6] 0.115 | [7] -0.339 | [8] -0.651 | [9] -0.285 | [10] -0.0949

CC(=O)C1CCCCN1C(=O)CCl (stereo not given)
inactive: [1] 0.359 | [2] 0.0148 | [3] -0.0598 | [4] -0.362 | [5] -0.139 | [6] 0.498 | [7] -0.172 | [8] 0.076 | [9] -0.034 | [10] -0.0675

O=C(CN1CCN(C(=O)CCl)CC1)Nc1cccc(F)c1
inactive: [1] -0.241 | [2] -0.173 | [3] -0.178 | [4] -0.419 | [5] 0.215 | [6] 0.835 | [7] -0.436 | [8] -0.23 | [9] -0.429 | [10] 0.0211
